# Experimental data: the supplement of paper PMC10849652
# About 7,900 targets were measured; listed, in parts, are those with a hit and a random draw of the rest. About 0.6% of all pairs of compound and target were hits. A number with no mark means an inactive call.
# What was measured:
# Assay in all cases: log2 fold change, soluble protein after heating vs DMSO (PISA); higher = thermal stabilisation; K562 cells, 10 uM, 30 min; active = over 0.2 and 3.5 SD of the protein, either way, in both replicates (recomputed)
# [1] = compound: CS(=O)(=O)c1ccc(-c2cnc(N)c(C(=O)Nc3ccccc3)n2)cc1
# Summary of the method: (§1)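 K562 cells at 2×10^6 cells/mL were exposed to 10 μM compound for 30 min, then aliquots were heated for 3 min across 48°C-58°C, pooled, and extracted in PBS containing 0.5% NP-40 at 4°C. The supernatant after 21,000xg for 90 min was taken as soluble protein and measured by TMTpro 16plex LC-MS/MS with channel sums equalised. Thermal stability is reported relative to control samples, with values from duplicates. Fold changes are given on a log2 scale.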
# [2] = compound: C[C@@H]1COCCN1C2=NC(=NC(=C2)C3(CC3)S(=O)(=O)C)C4=C5C=CNC5=CC=C4
# Summary of the method: as §1
# nilotinib = compound: Cc1cn(-c2cc(NC(=O)c3ccc(C)c(Nc4nccc(-c5cccnc5)n4)c3)cc(C(F)(F)F)c2)cn1 [nilotinib]
# Summary of the method: as §1
# [3] = compound: Cc1nc(Nc2n[nH]c3c2CN(C(=O)N[C@H](CN(C)C)c2ccccc2)C3(C)C)c2sccc2n1
# Summary of the method: as §1
# [4] = compound: Cc1ncc(-c2ccnc(Nc3ccc(S(C)(=O)=O)cc3)n2)n1C(C)C
# Summary of the method: as §1
# bafetinib = compound: Cc1ccc(NC(=O)c2ccc(CN3CC[C@H](N(C)C)C3)c(C(F)(F)F)c2)cc1Nc1nccc(-c2cncnc2)n1 [bafetinib]
# Summary of the method: as §1
# [5] = compound: C[C@H](C1=CC=C(C=C1)C(=O)NC2=C3C=CNC3=NC=C2)N
# Summary of the method: as §1
# gandotinib = compound: Cc1cc(Nc2cc(CN3CCOCC3)c3nc(C)c(Cc4ccc(Cl)cc4F)n3n2)n[nH]1 [gandotinib]
# Summary of the method: as §1
# tozasertib = compound: Cc1cc(Nc2cc(N3CCN(C)CC3)nc(Sc3ccc(NC(=O)C4CC4)cc3)n2)n[nH]1 [tozasertib]
# Summary of the method: as §1
# [6] = compound: Cc1cccc(CC(=O)N2CCc3c2ccc(-c2cn(C)c4ncnc(N)c24)c3F)n1
# Summary of the method: as §1
# [7] = compound: Cn1cc(-c2ccc3c(c2)CCN3C(=O)Cc2cccc(C(F)(F)F)c2)c2c(N)ncnc21
# Summary of the method: as §1
# mubritinib = compound: FC(F)(F)c1ccc(/C=C/c2nc(COc3ccc(CCCCn4ccnn4)cc3)co2)cc1 [mubritinib]
# Summary of the method: as §1
# duvelisib = compound: C[C@H](Nc1ncnc2nc[nH]c12)c1cc2cccc(Cl)c2c(=O)n1-c1ccccc1 [duvelisib]
# Summary of the method: as §1
# [8] = compound: Cc1cc(SCc2sc(-c3ccc(C(F)(F)F)cc3)nc2C)ccc1OCC(=O)O
# Summary of the method: as §1
# dasatinib = compound: Cc1nc(Nc2ncc(C(=O)Nc3c(C)cccc3Cl)s2)cc(N2CCN(CCO)CC2)n1 [dasatinib]
# Summary of the method: as §1
# ispinesib = compound: Cc1ccc(C(=O)N(CCCN)[C@@H](c2nc3cc(Cl)ccc3c(=O)n2Cc2ccccc2)C(C)C)cc1 [ispinesib]
# Summary of the method: as §1
# [9] = compound: Cn1cc(-c2ccc3nnc(C(F)(F)c4ccc5ncccc5c4)n3n2)cn1
# Summary of the method: as §1
# crizotinib = compound: C[C@@H](Oc1cc(-c2cnn(C3CCNCC3)c2)cnc1N)c1c(Cl)ccc(F)c1Cl [crizotinib]
# Summary of the method: as §1
# doramapimod = compound: Cc1ccc(-n2nc(C(C)(C)C)cc2NC(=O)Nc2ccc(OCCN3CCOCC3)c3ccccc23)cc1 [doramapimod]
# Summary of the method: as §1
# tipifarnib = compound: Cn1cncc1[C@@](N)(c1ccc(Cl)cc1)c1ccc2c(c1)c(-c1cccc(Cl)c1)cc(=O)n2C [tipifarnib]
# Summary of the method: as §1
# Sequence of UniProt Q16531 (Q16531 whole entry, looked up): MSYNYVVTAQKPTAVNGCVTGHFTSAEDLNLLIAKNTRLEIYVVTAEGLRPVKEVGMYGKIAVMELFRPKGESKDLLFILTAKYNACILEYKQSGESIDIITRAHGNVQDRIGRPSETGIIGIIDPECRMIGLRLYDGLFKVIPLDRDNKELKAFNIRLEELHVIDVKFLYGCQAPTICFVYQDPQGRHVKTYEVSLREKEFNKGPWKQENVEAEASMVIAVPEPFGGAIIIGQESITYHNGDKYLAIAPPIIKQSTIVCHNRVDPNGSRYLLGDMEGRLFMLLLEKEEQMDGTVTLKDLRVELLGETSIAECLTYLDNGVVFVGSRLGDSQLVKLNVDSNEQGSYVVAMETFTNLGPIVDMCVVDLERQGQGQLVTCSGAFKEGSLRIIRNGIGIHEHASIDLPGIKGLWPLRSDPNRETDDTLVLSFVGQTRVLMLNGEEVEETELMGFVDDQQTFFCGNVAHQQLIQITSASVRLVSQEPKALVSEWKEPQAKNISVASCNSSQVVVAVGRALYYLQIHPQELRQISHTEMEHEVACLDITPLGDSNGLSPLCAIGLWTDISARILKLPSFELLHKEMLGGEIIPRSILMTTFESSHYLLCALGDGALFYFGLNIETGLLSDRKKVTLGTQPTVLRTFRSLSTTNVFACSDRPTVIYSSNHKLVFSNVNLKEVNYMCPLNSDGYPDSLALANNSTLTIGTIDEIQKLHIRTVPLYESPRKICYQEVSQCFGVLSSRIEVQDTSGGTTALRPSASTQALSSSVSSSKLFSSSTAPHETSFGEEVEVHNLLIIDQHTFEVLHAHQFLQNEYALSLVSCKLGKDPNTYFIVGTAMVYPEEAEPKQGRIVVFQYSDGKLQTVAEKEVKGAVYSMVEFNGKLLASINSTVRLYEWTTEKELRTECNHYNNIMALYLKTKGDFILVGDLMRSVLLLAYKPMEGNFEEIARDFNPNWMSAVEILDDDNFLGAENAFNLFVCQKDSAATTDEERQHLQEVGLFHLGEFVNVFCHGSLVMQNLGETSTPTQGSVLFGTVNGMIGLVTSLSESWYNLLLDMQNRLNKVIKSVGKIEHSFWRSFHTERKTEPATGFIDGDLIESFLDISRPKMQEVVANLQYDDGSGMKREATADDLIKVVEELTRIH
# Sequence of UniProt Q6P1L5 (Q6P1L5 whole entry, looked up): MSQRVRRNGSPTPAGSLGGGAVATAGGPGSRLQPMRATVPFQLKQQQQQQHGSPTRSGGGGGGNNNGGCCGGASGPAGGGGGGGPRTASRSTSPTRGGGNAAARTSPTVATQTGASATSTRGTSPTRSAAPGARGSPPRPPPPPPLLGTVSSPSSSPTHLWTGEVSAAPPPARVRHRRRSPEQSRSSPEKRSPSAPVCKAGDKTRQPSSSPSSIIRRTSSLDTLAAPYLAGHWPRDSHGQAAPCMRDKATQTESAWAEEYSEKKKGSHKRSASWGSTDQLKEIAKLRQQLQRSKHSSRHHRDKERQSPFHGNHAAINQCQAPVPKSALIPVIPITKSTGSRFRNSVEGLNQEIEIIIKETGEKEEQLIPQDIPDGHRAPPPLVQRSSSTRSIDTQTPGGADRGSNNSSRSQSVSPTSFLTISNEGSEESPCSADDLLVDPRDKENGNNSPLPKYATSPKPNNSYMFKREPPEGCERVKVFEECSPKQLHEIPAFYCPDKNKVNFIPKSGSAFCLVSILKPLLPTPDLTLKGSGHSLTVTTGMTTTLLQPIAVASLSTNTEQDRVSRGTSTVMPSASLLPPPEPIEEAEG
# Sequence of UniProt Q8NDI1 (Q8NDI1 whole entry, looked up): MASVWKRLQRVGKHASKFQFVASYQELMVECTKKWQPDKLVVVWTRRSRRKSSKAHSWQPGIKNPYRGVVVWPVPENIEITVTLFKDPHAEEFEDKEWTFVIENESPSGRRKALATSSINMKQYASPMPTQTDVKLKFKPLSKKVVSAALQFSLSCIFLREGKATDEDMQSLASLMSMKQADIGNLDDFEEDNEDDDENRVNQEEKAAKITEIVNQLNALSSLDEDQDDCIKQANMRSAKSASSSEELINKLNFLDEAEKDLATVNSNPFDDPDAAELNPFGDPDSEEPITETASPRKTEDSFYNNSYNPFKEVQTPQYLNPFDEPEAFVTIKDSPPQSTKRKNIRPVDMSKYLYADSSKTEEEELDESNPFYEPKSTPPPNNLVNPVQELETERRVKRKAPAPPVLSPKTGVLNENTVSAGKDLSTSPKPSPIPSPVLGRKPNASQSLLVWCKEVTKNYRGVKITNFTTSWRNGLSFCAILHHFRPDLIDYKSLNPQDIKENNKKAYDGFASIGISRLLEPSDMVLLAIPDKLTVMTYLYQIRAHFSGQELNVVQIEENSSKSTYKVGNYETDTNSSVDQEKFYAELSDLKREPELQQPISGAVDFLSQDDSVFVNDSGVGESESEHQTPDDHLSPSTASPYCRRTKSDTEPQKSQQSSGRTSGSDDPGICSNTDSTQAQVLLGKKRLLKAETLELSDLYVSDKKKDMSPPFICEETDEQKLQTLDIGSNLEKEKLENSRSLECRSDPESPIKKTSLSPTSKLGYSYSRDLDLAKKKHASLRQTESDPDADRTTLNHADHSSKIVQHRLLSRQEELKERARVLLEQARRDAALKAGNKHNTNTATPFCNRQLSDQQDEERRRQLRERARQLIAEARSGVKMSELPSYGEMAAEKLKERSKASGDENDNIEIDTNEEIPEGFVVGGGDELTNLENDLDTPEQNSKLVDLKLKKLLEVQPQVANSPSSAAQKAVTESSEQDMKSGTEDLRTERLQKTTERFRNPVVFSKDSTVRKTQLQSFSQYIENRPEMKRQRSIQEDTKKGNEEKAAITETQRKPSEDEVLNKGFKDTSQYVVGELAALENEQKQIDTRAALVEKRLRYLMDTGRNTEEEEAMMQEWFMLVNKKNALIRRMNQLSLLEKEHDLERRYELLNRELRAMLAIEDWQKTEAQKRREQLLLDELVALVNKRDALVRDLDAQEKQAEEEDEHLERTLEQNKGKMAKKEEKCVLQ
# Sequence of UniProt Q9P2D6 (Q9P2D6 whole entry, looked up): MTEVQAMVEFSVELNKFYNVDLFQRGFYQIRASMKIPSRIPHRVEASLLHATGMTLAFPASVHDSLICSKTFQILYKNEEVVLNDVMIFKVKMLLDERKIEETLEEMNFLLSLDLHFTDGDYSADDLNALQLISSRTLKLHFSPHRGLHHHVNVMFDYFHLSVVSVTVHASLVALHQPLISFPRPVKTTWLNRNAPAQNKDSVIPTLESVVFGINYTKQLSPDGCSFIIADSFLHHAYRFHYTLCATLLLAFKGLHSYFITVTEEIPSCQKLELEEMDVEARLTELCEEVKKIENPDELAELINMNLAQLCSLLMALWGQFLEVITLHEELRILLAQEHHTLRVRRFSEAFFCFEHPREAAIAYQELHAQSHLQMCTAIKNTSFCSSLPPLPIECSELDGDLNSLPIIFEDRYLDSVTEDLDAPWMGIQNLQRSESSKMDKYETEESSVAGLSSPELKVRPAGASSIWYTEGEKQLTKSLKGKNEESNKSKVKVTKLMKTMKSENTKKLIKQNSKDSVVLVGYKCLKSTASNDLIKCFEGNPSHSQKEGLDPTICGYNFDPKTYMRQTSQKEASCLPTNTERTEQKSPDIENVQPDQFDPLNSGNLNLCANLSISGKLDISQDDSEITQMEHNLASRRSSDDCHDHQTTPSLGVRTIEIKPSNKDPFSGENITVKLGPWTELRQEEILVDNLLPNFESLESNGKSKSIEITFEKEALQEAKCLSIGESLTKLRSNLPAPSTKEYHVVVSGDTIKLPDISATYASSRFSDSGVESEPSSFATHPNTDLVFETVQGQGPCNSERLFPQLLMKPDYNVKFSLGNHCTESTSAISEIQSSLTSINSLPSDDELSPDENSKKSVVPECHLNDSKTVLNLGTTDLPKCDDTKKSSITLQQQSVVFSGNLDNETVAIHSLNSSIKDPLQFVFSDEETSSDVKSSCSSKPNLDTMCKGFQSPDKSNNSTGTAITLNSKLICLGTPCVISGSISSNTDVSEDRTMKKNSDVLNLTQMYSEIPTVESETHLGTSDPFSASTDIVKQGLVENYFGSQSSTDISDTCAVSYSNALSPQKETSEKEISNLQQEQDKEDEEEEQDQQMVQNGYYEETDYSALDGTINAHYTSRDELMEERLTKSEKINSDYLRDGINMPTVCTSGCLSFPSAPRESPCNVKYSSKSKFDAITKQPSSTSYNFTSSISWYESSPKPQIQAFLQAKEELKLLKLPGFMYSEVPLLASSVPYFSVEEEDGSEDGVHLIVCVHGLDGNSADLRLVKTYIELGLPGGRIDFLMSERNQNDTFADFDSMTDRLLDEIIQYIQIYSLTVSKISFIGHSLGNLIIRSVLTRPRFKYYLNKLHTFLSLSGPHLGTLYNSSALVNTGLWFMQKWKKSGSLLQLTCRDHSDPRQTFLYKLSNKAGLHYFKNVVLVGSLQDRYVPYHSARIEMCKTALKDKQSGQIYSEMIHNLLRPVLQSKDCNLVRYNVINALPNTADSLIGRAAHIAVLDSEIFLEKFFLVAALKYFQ
# Sequence of UniProt P25774 (P25774 whole entry, looked up): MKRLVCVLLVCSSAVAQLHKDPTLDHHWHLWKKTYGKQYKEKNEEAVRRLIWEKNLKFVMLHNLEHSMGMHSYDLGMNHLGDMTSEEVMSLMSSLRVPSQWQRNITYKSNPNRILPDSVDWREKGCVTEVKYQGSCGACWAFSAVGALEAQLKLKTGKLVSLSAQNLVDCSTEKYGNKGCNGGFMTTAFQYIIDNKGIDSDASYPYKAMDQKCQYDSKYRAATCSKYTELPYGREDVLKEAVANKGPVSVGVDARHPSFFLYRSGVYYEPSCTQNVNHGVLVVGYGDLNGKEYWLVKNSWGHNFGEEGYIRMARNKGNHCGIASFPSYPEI
target,measurement,setting,value
FAM135A (UniProt Q9P2D6),log2 fold change,[1],0.087
same,log2 fold change,[2],0.038
same,log2 fold change,nilotinib,0.054
same,log2 fold change,[3],-0.138
same,log2 fold change,[4],-0.054
EPHX2 (UniProt E5RI53),log2 fold change,[2],0.067
same,log2 fold change,bafetinib,-0.17
EHBP1 (UniProt Q8NDI1),log2 fold change,[5],0.158
same,log2 fold change,gandotinib,0.015
same,log2 fold change,tozasertib,0.043
same,log2 fold change,[6],-0.154
same,log2 fold change,[7],-0.076
same,log2 fold change,mubritinib,-0.586 (active)
EIF4G1 (UniProt Q04637),log2 fold change,[5],0.184
same,log2 fold change,duvelisib,-0.111
same,log2 fold change,gandotinib,-0.082
same,log2 fold change,tozasertib,-0.051
same,log2 fold change,[8],0.227
same,log2 fold change,[6],0.017
same,log2 fold change,dasatinib,-0.191
same,log2 fold change,[7],-0.032
EDRF1 (UniProt Q3B7T1),log2 fold change,[1],0.024
same,log2 fold change,[2],0.055
same,log2 fold change,[5],-0.008
same,log2 fold change,duvelisib,0.129
same,log2 fold change,gandotinib,0.098
same,log2 fold change,[8],0.134
same,log2 fold change,ispinesib,-0.24
same,log2 fold change,bafetinib,-0.04
same,log2 fold change,[6],-0.209
same,log2 fold change,dasatinib,-0.157
same,log2 fold change,[7],-0.275
same,log2 fold change,[9],-0.114
same,log2 fold change,mubritinib,0.045
FAM117B (UniProt Q6P1L5),log2 fold change,crizotinib,0.563
same,log2 fold change,[2],0.007
same,log2 fold change,[5],-0.021
same,log2 fold change,duvelisib,-0.381
same,log2 fold change,gandotinib,-0.164
same,log2 fold change,tozasertib,-0.175
same,log2 fold change,[8],0.257
same,log2 fold change,doramapimod,0.21
same,log2 fold change,ispinesib,-0.057
same,log2 fold change,[6],0.01
same,log2 fold change,dasatinib,0.207
same,log2 fold change,[7],-0.029
same,log2 fold change,[9],0.072
DHPS (UniProt M0R1T2),log2 fold change,[1],-0.152
same,log2 fold change,bafetinib,0.081
DLK1 (UniProt P80370),log2 fold change,crizotinib,-0.108
same,log2 fold change,[2],-0.151
same,log2 fold change,[5],-0.133
same,log2 fold change,duvelisib,-0.173
same,log2 fold change,[8],-0.058
same,log2 fold change,doramapimod,0.002
same,log2 fold change,dasatinib,-0.012
same,log2 fold change,[7],-0.279
CTSS (UniProt P25774),log2 fold change,[1],-0.007
same,log2 fold change,crizotinib,0.063
same,log2 fold change,[5],0.059
same,log2 fold change,duvelisib,0.01
same,log2 fold change,gandotinib,0.018
same,log2 fold change,tozasertib,-0.114
same,log2 fold change,[8],0.045
same,log2 fold change,doramapimod,0.043
same,log2 fold change,ispinesib,0.049
same,log2 fold change,[6],-0.063
same,log2 fold change,dasatinib,0.052
same,log2 fold change,[7],-0.07
same,log2 fold change,[9],-0.028
DDB1 isoform 2 (UniProt Q16531),log2 fold change,[1],0.009
same,log2 fold change,[2],0.118
same,log2 fold change,gandotinib,-0.228
same,log2 fold change,bafetinib,-0.286
same,log2 fold change,[6],-0.094
FADS1 (UniProt F5GYH4),log2 fold change,crizotinib,-0.079
same,log2 fold change,tozasertib,-0.262
same,log2 fold change,doramapimod,0.106
same,log2 fold change,bafetinib,0.034
F2RL3 (UniProt Q96RI0),log2 fold change,[5],-0.159
same,log2 fold change,duvelisib,0.081
same,log2 fold change,tozasertib,-0.163
same,log2 fold change,[8],-0.059
same,log2 fold change,ispinesib,0.004
same,log2 fold change,dasatinib,-0.03
same,log2 fold change,[7],-0.051
same,log2 fold change,[9],0.043
same,log2 fold change,tipifarnib,-0.016
FAM160A2 isoform 2 (UniProt Q8N612),log2 fold change,crizotinib,-0.004
same,log2 fold change,[2],0.042
same,log2 fold change,[5],-0.041
same,log2 fold change,duvelisib,0.179
same,log2 fold change,gandotinib,0.115
same,log2 fold change,tozasertib,-0.28
same,log2 fold change,[8],0.212
same,log2 fold change,doramapimod,-0.003
same,log2 fold change,ispinesib,-0.192
same,log2 fold change,bafetinib,-0.208
same,log2 fold change,[6],-0.145
same,log2 fold change,nilotinib,-0.085
same,log2 fold change,[3],0.192
same,log2 fold change,dasatinib,-0.186
same,log2 fold change,[4],-0.101
same,log2 fold change,[7],-0.083
same,log2 fold change,[9],0.046
same,log2 fold change,mubritinib,0.093
"DDX46, A0A0C4DG89",log2 fold change,[2],-0.009
same,log2 fold change,nilotinib,0.151
same,log2 fold change,[3],-0.322
same,log2 fold change,[4],0.032
same,log2 fold change,mubritinib,0.242
CWF19L2 (UniProt Q2TBE0),log2 fold change,[1],-0.024
same,log2 fold change,crizotinib,-0.034
same,log2 fold change,[5],0.027
same,log2 fold change,duvelisib,-0.1
same,log2 fold change,gandotinib,0.777 (active)
same,log2 fold change,tozasertib,-0.016
same,log2 fold change,[8],-0.001
same,log2 fold change,doramapimod,-0.021
same,log2 fold change,ispinesib,-0.115
same,log2 fold change,[6],-0.285
same,log2 fold change,dasatinib,0.118
same,log2 fold change,[7],-0.102
same,log2 fold change,[9],0.001
same,log2 fold change,tipifarnib,0.083
DCAF12 (UniProt Q5T6F0),log2 fold change,[1],-0.101
same,log2 fold change,gandotinib,-0.735 (active)
same,log2 fold change,[6],0.124
same,log2 fold change,mubritinib,0.087
